Experimental data as given in PubChem BioAssay AID1259240 (Keith Lab, Institute of Cancer Science, University of …, 2017).
A number with no mark means an inactive call. The source made the active and inactive calls. No stated cut-off is given here; in the data, active means fold change mostly below about -2 (no sharp cut-off); inactive means mostly above about -1.8.

Experiment: TERT promoter activity modulators, primary screen, cell-based, luciferase reporter, human (AID 1259240)
Details: A2780 TERT promoter luciferase reporter, 16 h; at 20 µM, fold versus average of vehicle-only wells

| Structure (SMILES) | fold change |
| --- | --- |
| Cc1cc(C(=O)NC2CCCCC2)on1 | 1.39 |
| FC(F)(F)c1ccc2c(c1)C1C=CCC1C(c1ccncc1)N2 (configuration not stated) | -1.04 |
| O=C(NCCCN1CCCC1)c1ccc2nc(N3CCOCC3)sc2c1 | -1.09 |
| COc1ccc(C(=O)CSc2nnc(Cc3cc(=O)[nH]c(=O)[nH]3)n2-c2ccc(Cl)cc2)cc1 | -1.34 |
| Cn1c(-c2ccc(N)cc2)nc2cc(N)ccc21 | -1.51 |
| Cc1nn(CC(=O)Nc2sc3c(c2C#N)CCCCC3)c(C)c1[N+](=O)[O-] | -1.25 |
| CCc1ccc(C2C3=C(CC(C)(C)CC3=O)NC3=C2C(=O)c2ccccc23)cc1 (configuration not stated) | -2.26 (active) |
